Screens as filed in PubChem BioAssay.
HT1080 IDH1KD tx – kills HT-1080 cells with IDH1 knockdown | HT-1080 IDH1 knockdown viability, ATP luminescence, 48 h | Potency, µM (titrated, usually from 46.1 µM), for inactives: top-dose activity, negative = toxicity, most hits filed as cytotoxic | 2% of 360,000 active;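 also: potency is read from the fitted curve at half-maximal effect; 0% = DMSO wells and -100% = cell-free medium wells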
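Using the IDH1-knockdown HT-1080 line run in the same batch and compound series as the NT line, viability after 48 h at 37 °C was determined by CellTiter-Glo luminescence and expressed as % activity.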
KB-V1 cytotox – kills drug-selected multidrug resistant KB-V1 cells | KB-V1 MDR cells viability, CellTiter-Glo, 72 h | Potency, µM (series often up to 46.1 µM), usual class: cytotoxic | 3.4% of 400,000 active | AID 1347076; also: potency is read from the fitted curve at half-maximal effect; nearly all actives have a fitted effect of over 60% in size
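Cells of the MDR subline KB-V1 are plated, dosed with compound at multiple concentrations, and incubated 72 h at 37 degrees C; CellTiter-Glo is then added and luminescence read after 10 min.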
KB-3-1 tox – KB-3-1 parental cell cytotoxicity; KB-3-1 viability, CellTiter-Glo ATP luminescence, 72 h; Potency, µM (top dose mostly 46.1 µM), most hits filed as cytotoxic; 1.4% of 400,000 active; AID 1347075; also: potency is read from the fitted curve at half-maximal effect; nearly all actives have a fitted effect of over 60% in size
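Luminescent ATP read-out (CellTiter-Glo) measures survival of drug-naive KB-3-1 cells after 72 h compound exposure at 37 °C. Titration series was screened from lowest to highest concentration, with DMSO vehicle plates as background controls.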
HT1080NT lethal – kills 2HG-producing HT-1080-NT fibrosarcoma cells; HT-1080-NT fibrosarcoma viability, CellTiter-Glo ATP luminescence, 48 h; Potency, µM (doses to about 46.1 µM), without a hit: at the top dose activity, negative = less viability, actives largely listed as cytotoxic; 1.6% of 360,000 active;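 also: NT is the 2HG producing partner of a matched IDH1 knockdown line; potency is read from the fitted curve at half-maximal effect; 0% = DMSO-treated cells and -100% = media-only wells without cells; nearly all actives have a fitted effect of over 55% in size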
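Luminescent CellTiter-Glo readout after 48 hours of compound exposure at 37 degrees C defined viability of HT-1080-NT cells. Activity was normalized to DMSO wells and cell-free media wells; concentration-response curves were fitted and assigned curve classes.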
IL-1B inflam inh – inhibitors of inflammasome signaling (IL-1 beta secretion) | THP-1 LPS/ATP IL-1B secretion, AlphaLISA, 16 h; hits give low values | activity change, % at 57.5 µM | 4.7% of 360,000 active; in the data active = activity change below about -50%; inconclusive = mostly about -30% to -49%
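Secreted IL-1B measured by AlphaLISA bead assay after 16 h compound exposure of THP-1 cells; compounds (final up to 57.5 uM) added 1 h before LPS (250 ng/mL) and ATP (1.25 mM) stimulation; lower signal means less secretion.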
* marks the source's active call; other numbers are inactive results; ! = not confirmed by another sample; [ ] = remark or other dose. In the library only some 8.8% were active in any assay of this set; here they are far more common. Unless noted, calls follow the shape of the dose curve; as a rule, active = well fitted curve in the direction sought with a large enough effect; inconclusive = small, poorly fitted or top-dose-only effect, or another doubt; inactive = no such curve, though single readings can be large; an effect the other way counts as inactive or inconclusive. Unless noted, % is scaled to controls: 0 for no effect and ±100 for the full control effect.

For COC(=O)[C@H](CCSC)NS(=O)(=O)c1ccccc1Br the results were HT1080 IDH1KD tx 1%, KB-V1 cytotox inactive, KB-3-1 tox inactive, HT1080NT lethal 6% and IL-1B inflam inh 19.
Screening CCCn1c(=O)c2c(nc3n2CCN3Cc2ccco2)n(C)c1=O returned HT1080 IDH1KD tx 4%, KB-V1 cytotox inactive, KB-3-1 tox inactive, HT1080NT lethal -4% and IL-1B inflam inh 2.
Screening COc1cc2nc(CC(O)c3nc4cc(OC)c(OC)cc4[nH]3)[nH]c2cc1OC (stereo unspecified) returned KB-V1 cytotox inactive and KB-3-1 tox inactive.
For CCCOc1cccc(C(=O)N(Cc2ccc(OC)c(OC)c2)C2CCS(=O)(=O)C2)c1 (stereo unspecified) the results were HT1080 IDH1KD tx -5%, KB-V1 cytotox 16µM*, KB-3-1 tox inactive, HT1080NT lethal 11% and IL-1B inflam inh -10.
`COc1ccc(-c2nnc(SCC(=O)Nc3ncc(C)s3)n2-c2ccccc2)cc1OC` gave HT1080 IDH1KD tx inconclusive, KB-V1 cytotox inconclusive, KB-3-1 tox 21µM*, HT1080NT lethal inconclusive and IL-1B inflam inh 8.
Cc1cccn2c(=O)c3cc(C(=O)NCc4ccco4)c(=N)n(CCOCCO)c3nc12 was read as HT1080 IDH1KD tx -5%, KB-V1 cytotox inactive, KB-3-1 tox inactive, HT1080NT lethal 0% and IL-1B inflam inh -57*.
`O=C(NCCNC(=O)c1cc(OCC(F)(F)F)ccc1OCC(F)(F)F)Nc1cccc(C(F)(F)F)c1` gave HT1080 IDH1KD tx -25%, KB-V1 cytotox inconclusive, KB-3-1 tox inconclusive, HT1080NT lethal -15% and IL-1B inflam inh inconclusive.
`O=C(Nc1ccn(CCCNCc2ccccc2)c(=O)n1)OCc1ccccc1` gave HT1080 IDH1KD tx -10%, KB-V1 cytotox inactive, KB-3-1 tox inactive, HT1080NT lethal -13% and IL-1B inflam inh 5.
Cc1c(Cl)c([N+](=O)[O-])nn1CC(=O)NC(C)c1ccccc1 (stereo unspecified) was read as HT1080 IDH1KD tx -7%, KB-V1 cytotox inactive, KB-3-1 tox inactive, HT1080NT lethal -12% and IL-1B inflam inh -7.
`CSc1cccc(NC(=O)CN(Cc2ccc(Cl)cc2)S(C)(=O)=O)c1` gave HT1080 IDH1KD tx inconclusive, KB-V1 cytotox 12µM*, KB-3-1 tox inactive, HT1080NT lethal inconclusive and IL-1B inflam inh -2.
Screening c1ccc(-c2c[n+]3c(n2-c2ccccc2)SCC3)cc1 returned HT1080 IDH1KD tx inconclusive, KB-V1 cytotox inconclusive, KB-3-1 tox 3.3µM*, HT1080NT lethal -3% and IL-1B inflam inh -10.
Cc1ccc(C)c(N2C(=O)N(C)c3ccccc3S2(=O)=O)c1 was read as KB-V1 cytotox inactive and KB-3-1 tox inactive.
For O=c1c2cc(NC(=S)NC3CCCCC3)ccc2nc2n1CCCCC2 the results were HT1080 IDH1KD tx -13%, KB-V1 cytotox inconclusive, KB-3-1 tox inactive, HT1080NT lethal -16% and IL-1B inflam inh inconclusive.
Cc1cccc(COCC(Cc2ccccc2)N2CCN(C(=O)c3ccc(Cl)c(Cl)c3)CCC2=O)c1 (stereo unspecified) was read as HT1080 IDH1KD tx inconclusive, KB-V1 cytotox inconclusive, KB-3-1 tox inconclusive, HT1080NT lethal -27% and IL-1B inflam inh -74*.
CN1CCN(/N=C/c2ccc(N(C)c3ccccc3)cc2)CC1 was read as HT1080 IDH1KD tx 14%, KB-V1 cytotox inactive, KB-3-1 tox inactive, HT1080NT lethal -1% and IL-1B inflam inh 13.
Screening O=C(Nc1nnc([C@H]2C[C@H](O)[C@@H](CO)O2)s1)c1ccccc1F returned HT1080 IDH1KD tx 23%, KB-V1 cytotox inactive, KB-3-1 tox inactive, HT1080NT lethal inconclusive and IL-1B inflam inh 25.
Cc1ccc(S(=O)(=O)N2CCN(c3nc(-c4cnccn4)nc4ccccc34)CC2)cc1 was read as HT1080 IDH1KD tx 1% and HT1080NT lethal 1%.
COc1cccc(/C=N/NC(=O)c2nnn(-c3nonc3N)c2C(C)C)c1OCc1ccc(F)cc1 was read as HT1080 IDH1KD tx inconclusive, KB-V1 cytotox inactive, KB-3-1 tox inactive, HT1080NT lethal -22% and IL-1B inflam inh -70*.
For Oc1ccc(C[C@H]2CNC(=S)N2CC2CCCN2C[C@H](Cc2ccc(O)cc2)N2C[C@H](Cc3ccc(O)cc3)N(CC3CCCCCC3)C2=S)cc1 (stereo partly specified) the results were HT1080 IDH1KD tx inconclusive, KB-V1 cytotox inconclusive, KB-3-1 tox 21µM*, HT1080NT lethal inconclusive and IL-1B inflam inh inconclusive.
Screening O=C(COc1cccc2c1CCN(Cc1ccccc1)C2=O)N1CCCCC1 returned HT1080 IDH1KD tx -21%, KB-V1 cytotox inconclusive, KB-3-1 tox inactive, HT1080NT lethal -15% and IL-1B inflam inh -10.
For O=S(=O)(Nc1ccc(S(=O)(=O)N2CCCC2)cc1)c1ccc(F)cc1F the results were HT1080 IDH1KD tx -13%, KB-V1 cytotox inactive, KB-3-1 tox inactive, HT1080NT lethal -4% and IL-1B inflam inh -16.
Screening CCCCNC(=O)c1ccc(Cn2c(=S)[nH]c3c([nH]c4ccc(OC)cc43)c2=O)cc1 returned HT1080 IDH1KD tx 18µM*, KB-V1 cytotox inactive, KB-3-1 tox inconclusive, HT1080NT lethal inconclusive and IL-1B inflam inh 18.
`CCN(CC)CCNc1ncnc2c1sc1nc(N3CCOCC3)c3c(c12)CC(C)(C)SC3` gave HT1080 IDH1KD tx -1%, KB-V1 cytotox inactive, KB-3-1 tox inactive, HT1080NT lethal 0% and IL-1B inflam inh 4.
For O=C(Cn1cnc2c(cnn2-c2ccc(Cl)cc2)c1=O)N1CCN(c2ccccc2)CC1 the results were HT1080 IDH1KD tx inconclusive, KB-V1 cytotox 5.2µM*, KB-3-1 tox inactive, HT1080NT lethal inconclusive and IL-1B inflam inh -6.
Screening Clc1ccc(CNc2ccc(CNc3ncn[nH]3)cc2)cc1 returned HT1080 IDH1KD tx -2%, KB-V1 cytotox 18µM*, KB-3-1 tox inconclusive, HT1080NT lethal 8% and IL-1B inflam inh 1.
O=C(CCCSc1nnc(SCCCC(=O)c2ccc(F)cc2)s1)c1ccc(F)cc1 was read as HT1080 IDH1KD tx -9%, KB-V1 cytotox inconclusive, KB-3-1 tox inactive, HT1080NT lethal -13% and IL-1B inflam inh -81*.
`CC(C)C[C@H]1CN([C@@H](Cc2ccccc2)CN2CCC[C@@H]2CN2C(=O)C(=O)NC[C@@H]2Cc2ccc(O)cc2)C(=O)C(=O)N1CC1CCCCC1` gave HT1080 IDH1KD tx 9%, KB-V1 cytotox inactive, KB-3-1 tox inactive, HT1080NT lethal 4% and IL-1B inflam inh -23.
For CC1(C)CC(=O)C2=C(C1)Oc1ncn(Cc3ccco3)c(=N)c1C2c1ccccc1 (stereo unspecified) the results were HT1080 IDH1KD tx -18%, KB-V1 cytotox inconclusive, KB-3-1 tox inactive, HT1080NT lethal -15% and IL-1B inflam inh -20.
CC(C)(C)OC(=O)N1CCC(c2cc(-c3cccs3)n[nH]2)CC1 was read as HT1080 IDH1KD tx -27%, KB-V1 cytotox inactive, KB-3-1 tox inactive, HT1080NT lethal -17% and IL-1B inflam inh -76*.
`COc1ccc(/C=C/C(=O)c2c(O)c(OC)c3occc3c2OC)cc1OC` gave HT1080 IDH1KD tx 11µM* and HT1080NT lethal 18µM*.
